From PubChem BioAssay AID1766 (National Center for Advancing Translational Sciences (NCATS), 2009)
Fewer than 10 of roughly 290,000 compounds were called active. Inconclusive results (about 3%) are left out. The call rests on the fitted dose curve; in most records, active means well fitted curve in the direction sought with a large enough effect in the polarisation (not every such curve was filed as active); inconclusive means small, poorly fitted or top-dose-only effect, or effect the other way, or a change in a side signal; inactive means no such curve, though single readings can be large or run the other way; the % refers to the polarisation. A selection follows.

Assay: qHTS Assay for Inhibitors Targeting the Menin-MLL Interaction in MLL Related Leukemias: Competition With Fluorescein Labeled MLL-derived Peptide; further: % of control where 0% means no effect
Settings: Fluorescence polarization, fluorescein-MLL peptide displacement from menin; series mostly up to 61.4 µM; FP activity change: at the top concentration
Description: qHTS Assay for Inhibitors Targeting the Menin-MLL Interaction in MLL Related Leukemias NIH Chemical Genomics Center [NCGC] NIH Molecular Libraries Probe Centers Network [MLPCN] MLPCN Grant: MH084875-01A1 Assay Submitter (PI): Jolanta Grembecka, Tomasz Cierpicki, University of Virginia Translocations of the MLL (Mixed Lineage Leukemia) gene are frequently found in human leukemias affecting both children and adults. Fusion of MLL to one of more than 60 genes results in generation of oncogenic proteins upregulating Hox genes, which are vital to blood cell development. Patients harboring fusion of the MLL gene suffer from aggressive leukemias and respond poorly to available therapies. All of the oncogenic fusion proteins have a preserved N-terminal fragment of MLL that has been identified to interact with menin. It has been recently discovered that association with menin is critical to the leukemogenic activity of the MLL fusion oncoproteins. Selective targeting of the menin-MLL interaction could provide an attractive therapeutic approach to develop novel drugs for MLL-related leukemias. Small molecules blocking the menin-MLL interaction should reverse the oncogenic potential of MLL fusion proteins. We have developed and optimized a fluorescence polarization-based assay for the identification of Menin-MLL inhibitors. The assay was run employing two different MLL-derived peptides. The present assay uses a 12 amino acid peptide labeled with fluorescein at its N-terminus. This peptide consists of the menin high affinity binding motif from MLL and is potently bound by menin. Another peptide with a mutated sequence, labeled with Texas Red, was used in parallel as a less stringent screen for inhibitors.
The Menin protein, the MLL-wild type (w.t.) derived peptide (N-terminal 12 amino acids), the MLL-derived peptide labeled with Texas Red and the MLL-w.t. peptide labeled with Fluorescein were kindly supplied by laboratory of Dr. Jolanta Grembecka, University of Virginia. All protein and peptide solutions were stored in single use aliquots at -80C. The Eu3+ Cyrptate-conjugated mouse monoclonal antibody anti-6 Histidine (Eu3+-AB) and the Streptavidin-XL665 conjugate (XL665) were purchased from Cisbio International (Bedford, MA). All antibody and XL665 conjugate solution stocks were stored in single use aliquots at -20C. The Buffer components for all assays were purchased from Sigma-Aldrich (St. Louis, MO) and Invitrogen (Carlsbad, CA). FP Assay Reagents: 1. FP reaction buffer: 50 mM Tris-HCl pH 7.5, 50 mM NaCl, 1mM DTT. Before use, 0.05% BSA is added. 2. Menin protein, MLL-w.t. labeled with fluorescein, MLL-mutant peptide labeled with texas red. Stored in singe use aliquots at -80C. 3. MLL-w.t. unlabeled peptide as positive control: 10 uM final in FP buffer. FP Assay Procedure: 1. Prepare Menin at 200 nM, MLL-w.t.-fluorescein at 25 nM, and MLL-mutant-texas red at 50 nM mixture in FP buffer. 2. Prepare Menin at 200 nM, MLL-w.t.-fluorescein at 25 nM, MLL-mutant-texas red at 50 nM, and 10 uM MLL-w.t. unlabeled mixture in FP buffer. 3. Prepare MLL-w.t.-fluorescein at 25 nM and MLL-mutant-texas red at 50 nM mixture in FP buffer. 3. Dispense 4 ul per well of reagent in step 1 in columns 2, 4 - 48 in a black 1536 well plate, dispense 4 ul per well of reagents from steps 2 and 3 in columns 1 and 3 respectively. Incubate plate at ambient for 15 minutes. 4. Transfer 23 nl per well of compound to plate and incubate at ambient for 1 hr. 5. Read fluorescence polarization for each label using the PerkinElmer Envision. Envision protocol for fluorescein: FITC FP Dual Enh Mirror, Excitation filter 480, Emission filter (1) P-pol 535, Emission filter (2) S-pol 535 Envision protocol for texas red: FP Dual Enh Mirror, Excitation filter 555, Emission filter (1) P-pol 632, Emission filter (2) S-pol 632

FP activity change, inactive:
CC(C)(C)c1ccc(Cn2nnc3c(=O)[nH]c(C4CCCN(C(=O)c5ccco5)C4)nc32)cc1 (configuration not stated) 2.29%
C/C=C/C=N/NC(=O)c1ccncc1 -2.94%
CCC(=O)Nc1nc(C)c(C(=O)Nc2cccc(Cl)c2)s1 -0.766%
COC(=O)c1ccc(CN2C(=O)NC(c3ccccc3)(c3ccccc3)C2=O)o1 -3.74%
O=C(Nc1nnc(-c2ccccc2F)s1)c1ccccc1F 0.841%
S=c1[nH]c(-c2cccs2)cn1-c1ccccc1 -10%
Cc1ccc(-c2csc(N3CCN(c4cc5c(cc4Cl)nc(-c4ccncc4)n5CCOCCO)CC3)n2)cc1 -0.208%
CCOc1ccc(-n2c(SCC(=O)OC)nc3sc4c(c3c2=O)CCN(C)C4)cc1 6.86%
COC(=O)c1ccc(Nc2ncnc3sccc23)cc1 3.91%
Cc1ccc(NC(=O)Nc2cccnc2)cc1 -1.76%
Cc1ccc(N(Cc2ccccc2O)C(=O)c2ccccc2F)cc1 -5.27%
Cc1ccccc1NC(=S)NC(=O)Cc1ccc(Cl)cc1 -2.56%
O=C(NCCCO)c1cc2c([nH]c3ccccc32)c(-c2ccc(F)cc2)n1 -0.599%
Cc1cc(CNC(=O)C2CCC(=O)N(CCc3ccc(Cl)cc3)C2)no1 (configuration not stated) 4.02%
O=C1CCC([N+](=O)[O-])C(c2ccccc2Br)N1 (configuration not stated) -0.866%
CSc1nnc2ccc(-c3ccc(C)cc3)nn12 3.46%
Cc1ccc(C(=O)c2coc3ccc(O)c(CN(C)C)c23)cc1 -0.231%
CC1(C(=O)NCCc2c[nH]c3ccccc23)C=CC2(CCCCC2)N1C(=O)c1ccccc1 (configuration not stated) 0.914%
Cc1ccc(O)c(NC(=O)c2cc(-c3ccco3)on2)c1 11%
Cc1ccccc1NC(=O)CCOc1ccccc1 0.005%
Cc1ccc(SCC(CC(C)C)N2CCN(CCc3ccccc3)CCC2=O)cc1 (configuration not stated) 4.19%
NS(=O)(=O)c1ccc(CCNC(=O)c2nc(CS(=O)(=O)c3ccc(Cl)cc3)no2)cc1 -0.948%
O=C1CCN(Cc2ccccc2)CCN1[C@H](CSc1ccccc1)c1ccccc1 0.158%
CS(=O)(=O)N(CC(=O)N1CCCCCC1)c1cccc(Cl)c1Cl -2.08%
COc1ccc(NC(=O)N2CCCC2C(=O)NCc2ccccc2Cl)cc1 (configuration not stated) -7.57%
O=C(NCCCN1CCOCC1)C1CCCN(S(=O)(=O)N2CCCCC2)C1 (configuration not stated) 0.555%
Cc1cc(F)ccc1N1CCC(N2CCN(C)C(CCO)C2)CC1 (configuration not stated) -7.47%
Cc1cccc(C(=O)OC(C)CN2CCCC2)c1 (configuration not stated) 5.39%
Cc1cn([C@H]2CC(F)[C@@H](CO)O2)c(=O)[nH]c1=O (some centres not stated) -4.2%
CN1C(=O)CN2CCc3ccccc3C2c2cc(Cl)ccc21 (configuration not stated) -5.51%
C=C1C(=CC=C2CCC[C@@]3(C)[C@@H]2CC[C@H]3[C@H](C)CCCC(C)C)C[C@@H](O)C[C@@H]1O 9.09%
COc1ccc(NC2CCCN(C(=O)c3ccncc3)C2)cc1 (configuration not stated) -4.31%
COc1cccc(OCc2cc(C(=O)N3CCN(C(=O)c4ccco4)CC3)no2)c1 6.94%
Cc1ccc(-c2nc(-c3ccncc3)no2)c(C)c1 -1.78%
CN(Cc1ccccc1)C(=O)c1ccc(COc2ccccc2)cc1 -7.59%
COc1cccc(NC(=O)C2C(c3ccccc3)C2(Cl)Cl)c1 (configuration not stated) -0.0582%
CN(CCO)c1ccc(/C=N/Nc2nncc3ccccc23)cc1 -4.23%
CC(C)c1ccc(NC(=O)Cn2ncc3ccccc32)cc1 -5.91%
COc1ccc(-c2n[nH]c(C)c2-c2ccccc2OC)c(O)c1 -3.47%
CN(CCc1ccccc1)c1ccc([N+](=O)[O-])cn1 -0.677%
CC(C)(C)OC(=O)NC(Cc1ccccc1)C(=O)NC(CSC1CCCCO1)C(=O)NN (configuration not stated) -3.74%
CN(CC(=O)Nc1ccc(Cl)cc1)C(=O)CNC(=O)c1ccc2ccccc2c1 -0.426%
O=C(CCN1CCCO1)N1CCCC(N2CCN(c3cccc(C(F)(F)F)c3)CC2)C1 (configuration not stated) 3.51%
C/C(=N\NC(=O)c1ccoc1C)c1ccccc1O -0.0656%
CC(=O)Nc1ccc(NC(=O)CC2CCCC2)cc1 8.07%
COc1cccc2cc(C(N)=O)/c(=N\NC(=O)c3ccccc3)oc12 3.41%
COc1ccc(OC)c(/C(C)=N\NC(=O)c2cc3cc(Cl)ccc3n2C)c1 4.34%
CCCC[C@]12Cc3cc(OC)c(OC)cc3C(O1)C1=C(CC3(CCCCC3)OC1=O)O2 0.345% [at 11.7 µM]
O=C(COc1ccc(S(=O)(=O)Nc2cccc(C(F)(F)F)c2)cc1)N1CCOCC1 3.89%
O=C(CSc1nnnn1C1CCCC1)N1CCCCC1 0.177%
C[C@@H]1CC[C@@]2(OC1)O[C@H]1C[C@H]3[C@@H]4CC=C5C[C@@H](O)[C@H](O)C[C@]5(C)C4CC[C@]3(C)[C@H]1[C@@H]2C (some centres not stated) -14.6%
COc1c(O)c2c(=O)cc(OC)c3c4c(OC)cc(=O)c5c(O)c(OC)c6c(c(c1C[C@@](C)(O)[C@H]6C(C)=O)c23)c54 -8.66%
COCCNc1cc(-c2ccccc2)nc2cc(-c3cccc(F)c3)nn12 2.42%
COc1ccc(OC)c(NC(=O)CN(C)CCOc2ccc(Br)cc2)c1 -13.1%
CC(C)(c1ccccc1)c1ccc(OCCN2CCCC2)cc1 -1.58%
CCN(CC)c1ccc(/C=N/NC(=O)CNC(=O)c2cccs2)cc1 2.38%
O=C(Cc1cccs1)NCc1cccc(C(F)(F)F)c1 -0.128%
Cc1cc(S(=O)(=O)NCc2ccccn2)c(Cl)cc1Cl -0.167%
COc1ccccc1CNS(=O)(=O)c1ccc2c(c1)NC(=O)CS2 -0.943%
COc1ccc(CNS(=O)(=O)c2ccc(NC(=O)N3CCCCC3)cc2)cc1 -0.428%
Oc1ccc(-c2cccc(-c3ccc(O)cc3)c2)cc1 0.0539%
CCCn1c(=O)c(C(=O)Nc2cc(C)ccn2)c(O)c2ccccc21 1.11%
Cc1cccc(C)c1NC(=O)NC1=CCCN1C 0.307%
O=C(Nc1ccc(F)cc1)c1ccc(S(=O)(=O)NCc2cccnc2)cc1 -2.58%
CC(C)NC(=O)COCc1cc(-c2ccc3c(c2)OCO3)on1 1.18%
COc1ccc(/C=N/Nc2nc(-c3ccc(C)cc3)c(C#N)c(=O)[nH]2)cc1 4.62%
COc1ccc(NCCc2ccccn2)cc1 7.39%
COc1cc(Cl)ccc1OCc1cc(C(=O)N(C)CCc2c(C)n[nH]c2C)no1 5.22%
CCCCn1c(-c2cccc(C)c2)nc2cc3[nH]c(=O)c(C(C)C)nc3cc21 -1.86%
CCOc1ccc(N(C(=O)c2snc(C(N)=O)c2N)C(C(=O)NCC2CCCO2)c2c[nH]c3ccccc23)cc1 (configuration not stated) 0.995%
O=C1OC2(CCCCC2)CC2=C1C1O[C@](c3ccsc3)(Cc3ccccc31)O2 6.24% [at 11.7 µM]
O=C(c1noc2c1CCCC2)N1CCc2ccccc2C1 4.17%
O=C(Nc1ccc(Br)cc1F)C1CC(=O)N(C2CCCCC2)C1 (configuration not stated) -3.69%
O=C(Nc1cccc(Br)c1)c1ccc2snnc2c1 1.58%
CCn1nnnc1SCC(=O)Nc1ccc(N(C)C)cc1 7.93%
CC(C)CN(CC(C)C)C(=O)CN1c2cccc3cccc(c23)S1(=O)=O -0.109%
Cc1c(C)n(Cc2ccc(Cl)cc2)c2ccc(C(=O)NCCCN3CCOCC3)cc12 -1.82%
COc1ccc(/C=C/c2noc(-c3ccccc3OC(C)=O)n2)cc1 -1.92%
COc1ccc(C)cc1Nc1n[n+](-c2ccccc2)c(-c2cccc(Cl)c2Cl)s1 -4.87%
CN(Cc1ccccc1)C(=O)C1CCCN(c2ncnc3c2nc2n3CCCCC2)C1 (configuration not stated) 7.84%
C[n+]1cc(-c2ccccc2)oc1-c1ccccc1 2.02%
CS(=O)(=O)Nc1ccccc1N=C(c1ccccc1)c1ccccc1 -3.8%
O=S1(=O)CCOC[C@H](CC2CCCCC2)N1Cc1ccc(F)cc1 3.27%
Cc1cc(C)n2nc(CNS(=O)(=O)c3c(F)c(F)c(F)c(F)c3F)nc2n1 -0.766%
Cc1ccc(-c2ncc(Cl)cc2-c2ccc(S(C)(=O)=O)cc2)cn1 -0.497%
CCc1ccccc1NC(=S)Nc1cc(OC)c(NC(=O)C(C)C)cc1OC 2.06%
CC(=O)Oc1ccc(-c2cccc(C(=O)N3CCCCC3)c2)cc1 -1.05%
O=P(O)(O)OC[C@H](O)CO 1.8%
CCOCCCNC(=O)C1(O)c2cc(Br)ccc2NC(=O)N1c1ccc(C)c(C)c1 (configuration not stated) -1.16%
COC(=O)C1(C)NC(c2ccc(F)cc2)C2C(=O)N(c3ccccc3)C(=O)C21 (configuration not stated) 1.25%
Cc1cccc(OCCC(=O)Nc2ccccc2C(N)=O)c1 11.1%
COc1ccc2c(C(=O)c3ccc(C)cc3)n(CCC(N)=O)[n+]([O-])c2c1 -1.07%
Cc1ccc(N2CCN(C(=O)c3cccs3)CC2)c(C)c1 -3.88%
c1ccc(-c2ccc(OCCN3CCOCC3)cc2)cc1 -3.06%
COc1ccc(N(CC(=O)NCCSCc2cccc(Cl)c2)S(C)(=O)=O)cc1 -0.4%
COc1ccc(C(=O)O/N=C(\N)c2ccccn2)cc1[N+](=O)[O-] 2.14%
NS(=O)(=O)c1ccc2nc(NC(=O)C3=COCCO3)sc2c1 -3.94%
COc1ccc(N2CCN(C(=O)c3cccs3)CC2)cc1 -2.7%
CS(=O)(=O)N1CCCC(C(=O)Nc2ccccc2C(F)(F)F)C1 (configuration not stated) -2.75%
O=C(Nc1nnc(C2=COCCO2)o1)c1ccc([N+](=O)[O-])s1 -4.17%
CC1CCN(CC(O)COc2ccc(C(=O)c3ccccc3)cc2)CC1 (configuration not stated) -3.11%
CC(C)(O)c1ccccc1CC[C@H](SCC1(CC(=O)O)CC1)c1cccc(/C=C/c2ccc3ccc(Cl)cc3n2)c1 -1.58%
CCOc1ccc(CN2CCC(n3nccc3NC(=O)C3CC3)CC2)cc1CO 0.299%
COc1cc(/C=C/C(=O)O)cc(S(=O)(=O)Nc2ccccc2C(=O)NCCc2ccccc2)c1OC 3.17%
Cc1cc(=O)[nH]c(Nc2cccc(Br)c2)n1 0.992%
CCCc1cc(C(=O)Nc2ccc(Cl)cn2)cs1 -1.52%
Cc1ccc(S(=O)(=O)NCC2CCC(C(=O)N3CCOCC3)CC2)cc1 (configuration not stated) -11.9%
